In paper PMC11006913:
Substitutions are numbered along the chain they refer to.

These sequences were tested against T1, SIX6 (Homo sapiens, UniProt O95475 114-200, T165P) (assay: PBM; 200 nM protein, PBS). Conditions: dsDNA, one strand shown.
T1 sequence: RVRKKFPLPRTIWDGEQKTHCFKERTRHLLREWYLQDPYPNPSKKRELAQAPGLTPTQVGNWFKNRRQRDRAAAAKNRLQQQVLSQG

Point of comparison: CGGTATCA, binding signal 9.64 upbm affinity estimate (log intensity, higher = more binding, comparable within an allelic series). Against it:
- CCAGTGCG — lower, 9.02 upbm affinity estimate (log intensity, higher = more binding, comparable within an allelic series)
- GATATCCA — higher, 9.81 upbm affinity estimate (log intensity, higher = more binding, comparable within an allelic series)
- ATATCATG — higher, 9.92 upbm affinity estimate (log intensity, higher = more binding, comparable within an allelic series)
- CATGATCA — higher, 9.68 upbm affinity estimate (log intensity, higher = more binding, comparable within an allelic series)
- GTGATATA — higher, 9.96 upbm affinity estimate (log intensity, higher = more binding, comparable within an allelic series)
- GGCCCCAA — lower, 9.01 upbm affinity estimate (log intensity, higher = more binding, comparable within an allelic series)
- AGTATCAT — higher, 9.89 upbm affinity estimate (log intensity, higher = more binding, comparable within an allelic series)
- AGGGTATC — lower, 9.36 upbm affinity estimate (log intensity, higher = more binding, comparable within an allelic series)
- AGGGCCCG — lower, 8.84 upbm affinity estimate (log intensity, higher = more binding, comparable within an allelic series)
- GGCCTCCA — lower, 9.13 upbm affinity estimate (log intensity, higher = more binding, comparable within an allelic series)
- ACTGCCGG — lower, 9.02 upbm affinity estimate (log intensity, higher = more binding, comparable within an allelic series)
- GGCCCCGA — lower, 8.86 upbm affinity estimate (log intensity, higher = more binding, comparable within an allelic series)
- GCCAGTCC — lower, 9.04 upbm affinity estimate (log intensity, higher = more binding, comparable within an allelic series)
- GCAGTGGC — lower, 8.89 upbm affinity estimate (log intensity, higher = more binding, comparable within an allelic series)
- GCGCTGCC — lower, 8.85 upbm affinity estimate (log intensity, higher = more binding, comparable within an allelic series)
- CCGGCGCC — lower, 9.05 upbm affinity estimate (log intensity, higher = more binding, comparable within an allelic series)
- CAGGGCGC — lower, 9 upbm affinity estimate (log intensity, higher = more binding, comparable within an allelic series)
- CCCCGAGG — lower, 8.94 upbm affinity estimate (log intensity, higher = more binding, comparable within an allelic series)
- AGCTCCGC — lower, 8.97 upbm affinity estimate (log intensity, higher = more binding, comparable within an allelic series)
- GATATCAC — higher, 9.67 upbm affinity estimate (log intensity, higher = more binding, comparable within an allelic series)
- GATACCCC — lower, 9.41 upbm affinity estimate (log intensity, higher = more binding, comparable within an allelic series)
- ACTGATAC — higher, 9.79 upbm affinity estimate (log intensity, higher = more binding, comparable within an allelic series)
- ATATACAC — higher, 10.1 upbm affinity estimate (log intensity, higher = more binding, comparable within an allelic series)
- CGGCCTTC — lower, 9 upbm affinity estimate (log intensity, higher = more binding, comparable within an allelic series)
- CCGGGGCC — lower, 8.97 upbm affinity estimate (log intensity, higher = more binding, comparable within an allelic series)
- AGCGGCGC — lower, 8.89 upbm affinity estimate (log intensity, higher = more binding, comparable within an allelic series)
- GTATCAAA — higher, 9.91 upbm affinity estimate (log intensity, higher = more binding, comparable within an allelic series)
- CAGTGGCC — lower, 9.04 upbm affinity estimate (log intensity, higher = more binding, comparable within an allelic series)
- GATATCTA — higher, 9.98 upbm affinity estimate (log intensity, higher = more binding, comparable within an allelic series)
- CCCTCTGC — lower, 8.85 upbm affinity estimate (log intensity, higher = more binding, comparable within an allelic series)
- CGGCGGAA — lower, 9.07 upbm affinity estimate (log intensity, higher = more binding, comparable within an allelic series)
- CAGTATCA — higher, 9.69 upbm affinity estimate (log intensity, higher = more binding, comparable within an allelic series)
- CGCAAGCG — lower, 9.04 upbm affinity estimate (log intensity, higher = more binding, comparable within an allelic series)
- AGGCGCCC — lower, 8.77 upbm affinity estimate (log intensity, higher = more binding, comparable within an allelic series)
- CCGCCAGC — lower, 9.02 upbm affinity estimate (log intensity, higher = more binding, comparable within an allelic series)
- ATGGCCGC — lower, 8.94 upbm affinity estimate (log intensity, higher = more binding, comparable within an allelic series)
- GGATATCA — lower, 9.53 upbm affinity estimate (log intensity, higher = more binding, comparable within an allelic series)
- CTCGATAC — higher, 9.7 upbm affinity estimate (log intensity, higher = more binding, comparable within an allelic series)
- CGCAGCGC — lower, 8.96 upbm affinity estimate (log intensity, higher = more binding, comparable within an allelic series)

Each sequence was assayed against T2, SIX6 (Homo sapiens, UniProt O95475 114-200, L167M) (assay: PBM; 200 nM protein, PBS). Conditions: dsDNA, one strand shown.
T2 sequence: T1 sequence with P52T, L54M

Point of comparison: GATATCTA, binding signal 10.8 upbm affinity estimate (log intensity, higher = more binding, comparable within an allelic series). Against it:
- CCAGTGCG — lower, 8.94 upbm affinity estimate (log intensity, higher = more binding, comparable within an allelic series)
- GATATCCA — lower, 10.7 upbm affinity estimate (log intensity, higher = more binding, comparable within an allelic series)
- ATATCATG — the same, 10.8 upbm affinity estimate (log intensity, higher = more binding, comparable within an allelic series)
- CATGATCA — lower, 10.1 upbm affinity estimate (log intensity, higher = more binding, comparable within an allelic series)
- GTGATATA — higher, 11 upbm affinity estimate (log intensity, higher = more binding, comparable within an allelic series)
- GGCCCCAA — lower, 8.96 upbm affinity estimate (log intensity, higher = more binding, comparable within an allelic series)
- AGTATCAT — higher, 10.9 upbm affinity estimate (log intensity, higher = more binding, comparable within an allelic series)
- AGGGTATC — lower, 10.7 upbm affinity estimate (log intensity, higher = more binding, comparable within an allelic series)
- AGGGCCCG — lower, 8.98 upbm affinity estimate (log intensity, higher = more binding, comparable within an allelic series)
- GGCCTCCA — lower, 8.94 upbm affinity estimate (log intensity, higher = more binding, comparable within an allelic series)
- ACTGCCGG — lower, 9.04 upbm affinity estimate (log intensity, higher = more binding, comparable within an allelic series)
- GGCCCCGA — lower, 8.96 upbm affinity estimate (log intensity, higher = more binding, comparable within an allelic series)
- GCCAGTCC — lower, 8.92 upbm affinity estimate (log intensity, higher = more binding, comparable within an allelic series)
- GCAGTGGC — lower, 8.96 upbm affinity estimate (log intensity, higher = more binding, comparable within an allelic series)
- GCGCTGCC — lower, 8.8 upbm affinity estimate (log intensity, higher = more binding, comparable within an allelic series)
- CCGGCGCC — lower, 9 upbm affinity estimate (log intensity, higher = more binding, comparable within an allelic series)
- CAGGGCGC — lower, 8.98 upbm affinity estimate (log intensity, higher = more binding, comparable within an allelic series)
- CCCCGAGG — lower, 9.01 upbm affinity estimate (log intensity, higher = more binding, comparable within an allelic series)
- AGCTCCGC — lower, 8.95 upbm affinity estimate (log intensity, higher = more binding, comparable within an allelic series)
- GATATCAC — lower, 10.7 upbm affinity estimate (log intensity, higher = more binding, comparable within an allelic series)
- GATACCCC — higher, 11 upbm affinity estimate (log intensity, higher = more binding, comparable within an allelic series)
- ACTGATAC — lower, 10.5 upbm affinity estimate (log intensity, higher = more binding, comparable within an allelic series)
- ATATACAC — the same, 10.8 upbm affinity estimate (log intensity, higher = more binding, comparable within an allelic series)
- CGGCCTTC — lower, 8.83 upbm affinity estimate (log intensity, higher = more binding, comparable within an allelic series)
- CCGGGGCC — lower, 9.04 upbm affinity estimate (log intensity, higher = more binding, comparable within an allelic series)
- AGCGGCGC — lower, 8.88 upbm affinity estimate (log intensity, higher = more binding, comparable within an allelic series)
- CGGTATCA — lower, 10.6 upbm affinity estimate (log intensity, higher = more binding, comparable within an allelic series)
- GTATCAAA — the same, 10.8 upbm affinity estimate (log intensity, higher = more binding, comparable within an allelic series)
- CAGTGGCC — lower, 8.93 upbm affinity estimate (log intensity, higher = more binding, comparable within an allelic series)
- CCCTCTGC — lower, 8.95 upbm affinity estimate (log intensity, higher = more binding, comparable within an allelic series)
- CGGCGGAA — lower, 8.95 upbm affinity estimate (log intensity, higher = more binding, comparable within an allelic series)
- CAGTATCA — lower, 10.5 upbm affinity estimate (log intensity, higher = more binding, comparable within an allelic series)
- CGCAAGCG — lower, 9.02 upbm affinity estimate (log intensity, higher = more binding, comparable within an allelic series)
- AGGCGCCC — lower, 8.76 upbm affinity estimate (log intensity, higher = more binding, comparable within an allelic series)
- CCGCCAGC — lower, 9.06 upbm affinity estimate (log intensity, higher = more binding, comparable within an allelic series)
- ATGGCCGC — lower, 8.89 upbm affinity estimate (log intensity, higher = more binding, comparable within an allelic series)
- GGATATCA — higher, 10.9 upbm affinity estimate (log intensity, higher = more binding, comparable within an allelic series)
- CTCGATAC — lower, 10.2 upbm affinity estimate (log intensity, higher = more binding, comparable within an allelic series)
- CGCAGCGC — lower, 9.06 upbm affinity estimate (log intensity, higher = more binding, comparable within an allelic series)
